In PMC7862700, “An all-to-all approach to the identification of sequence-specific readers for epigenetic DNA modifications on cytosine” one finds binding signal data, which are given here for one sequence.

Common to all, as to experiment: DAPPL (digital affinity profiling via proximity ligation, sequencing); 10 mM Tris-HCl pH 7.5, 50 mM NaCl, 1 mM DTT, 4% glycerol, room temperature, 30 min; GST-TFs on glutathione beads, 16-mer random dsDNA library, 0.1% formaldehyde crosslink after washing; high values mean tight binding
One test concerns the target T1, FEV (Homo sapiens, UniProt Q99581 1-238).
T1 sequence: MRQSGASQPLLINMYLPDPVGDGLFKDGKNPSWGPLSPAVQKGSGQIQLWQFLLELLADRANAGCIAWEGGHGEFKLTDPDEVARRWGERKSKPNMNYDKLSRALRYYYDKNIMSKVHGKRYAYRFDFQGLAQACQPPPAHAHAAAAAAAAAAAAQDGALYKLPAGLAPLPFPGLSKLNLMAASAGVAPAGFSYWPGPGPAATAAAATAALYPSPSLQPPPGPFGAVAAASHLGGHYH
The note with it: protein: recombinant; tags: N-terminal GST; dsDNA, one strand shown. The method in brief: (§1)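 Beads coated with glutathione captured GST-fused human transcription factors that had been expressed in yeast, and the factors were then given DNA barcodes and pooled with a tag-only sample. The pools were incubated with 200 nmole of a random double-stranded 16-mer DNA library in Tris/NaCl/DTT/glycerol buffer for 30 min at room temperature, washed, crosslinked with 0.1% formaldehyde and proximity-ligated with BsaI/T4 ligase at 37 °C for 1 h. PCR amplification and Illumina NextSeq500 sequencing came last. Binding signal is each hexamer's read frequency for a factor divided by its frequency for the tag-only sample.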

The next test has as its target ETV5 (Homo sapiens, UniProt P41161 1-510). The note with it: protein: recombinant; tags: N-terminal GST; dsDNA, one strand shown. The method in brief: as §1
The target of the next test is HSF1 (Homo sapiens, UniProt Q00613 1-529). To be noted: protein: recombinant; tags: N-terminal GST; chain copies: 3; dsDNA, one strand shown. Put shortly: as §1
Chain of HSF1 (Q00613 whole entry): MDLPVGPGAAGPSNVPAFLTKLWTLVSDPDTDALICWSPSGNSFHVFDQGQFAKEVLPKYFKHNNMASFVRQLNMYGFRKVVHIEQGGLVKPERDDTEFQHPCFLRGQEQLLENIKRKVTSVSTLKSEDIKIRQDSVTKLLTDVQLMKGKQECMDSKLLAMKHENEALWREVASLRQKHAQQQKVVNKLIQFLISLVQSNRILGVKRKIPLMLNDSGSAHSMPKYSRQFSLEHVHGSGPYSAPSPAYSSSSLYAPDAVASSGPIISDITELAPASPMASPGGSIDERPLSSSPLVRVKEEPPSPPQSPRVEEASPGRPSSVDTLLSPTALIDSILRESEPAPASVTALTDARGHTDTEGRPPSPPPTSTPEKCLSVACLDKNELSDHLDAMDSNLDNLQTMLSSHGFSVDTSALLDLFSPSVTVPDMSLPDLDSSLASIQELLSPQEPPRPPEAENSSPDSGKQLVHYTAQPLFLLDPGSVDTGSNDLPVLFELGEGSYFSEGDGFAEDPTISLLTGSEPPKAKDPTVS
Another test addresses T2, SPIC (Homo sapiens, UniProt Q8N5J4 1-248).
T2 sequence: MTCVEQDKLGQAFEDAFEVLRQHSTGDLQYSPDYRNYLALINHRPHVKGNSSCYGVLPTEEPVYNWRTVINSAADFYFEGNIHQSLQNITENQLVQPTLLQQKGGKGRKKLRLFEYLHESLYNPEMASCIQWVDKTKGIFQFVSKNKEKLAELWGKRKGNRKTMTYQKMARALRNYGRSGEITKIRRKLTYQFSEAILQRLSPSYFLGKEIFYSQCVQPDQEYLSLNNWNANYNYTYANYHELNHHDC
The note with it: protein: recombinant; tags: N-terminal GST; dsDNA, one strand shown. Put shortly: as §1

The next test deals with ELF4 (Homo sapiens, UniProt Q99607 1-663). The note with it: protein: recombinant; tags: N-terminal GST; dsDNA, one strand shown. Put shortly:
as §1

In another test the target is T3, ELK4 (Homo sapiens, UniProt P28324-2 1-405).
T3 sequence: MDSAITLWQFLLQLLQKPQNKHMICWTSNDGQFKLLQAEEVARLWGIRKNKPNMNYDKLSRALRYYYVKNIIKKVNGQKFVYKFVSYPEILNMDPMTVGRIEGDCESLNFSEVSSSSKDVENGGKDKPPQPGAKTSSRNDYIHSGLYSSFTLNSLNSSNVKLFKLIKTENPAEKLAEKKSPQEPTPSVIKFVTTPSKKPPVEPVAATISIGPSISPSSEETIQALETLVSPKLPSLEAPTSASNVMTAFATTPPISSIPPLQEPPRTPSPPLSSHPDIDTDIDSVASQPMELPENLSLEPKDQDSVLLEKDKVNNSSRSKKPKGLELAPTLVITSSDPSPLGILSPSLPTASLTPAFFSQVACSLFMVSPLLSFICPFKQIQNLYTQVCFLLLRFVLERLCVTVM
The note with it: protein: recombinant; tags: N-terminal GST; dsDNA, one strand shown. Put shortly:
as §1

Another test concerns the target T4, ETV2 (Homo sapiens, UniProt O00321 1-342).
T4 sequence: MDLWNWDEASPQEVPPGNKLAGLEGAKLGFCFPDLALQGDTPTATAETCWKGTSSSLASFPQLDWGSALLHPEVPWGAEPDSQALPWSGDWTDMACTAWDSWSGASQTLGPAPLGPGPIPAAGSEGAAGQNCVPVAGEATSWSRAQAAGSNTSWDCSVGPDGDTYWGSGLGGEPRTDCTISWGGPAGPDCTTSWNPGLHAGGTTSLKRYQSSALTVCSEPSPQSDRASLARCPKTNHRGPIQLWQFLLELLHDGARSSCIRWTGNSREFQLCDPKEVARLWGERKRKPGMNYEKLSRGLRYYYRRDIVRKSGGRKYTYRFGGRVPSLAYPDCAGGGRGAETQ
To be noted: protein: recombinant; tags: N-terminal GST; dsDNA, one strand shown. Put shortly:
as §1

Another test deals with T5, ELF3 (Homo sapiens, UniProt P78545 1-371).
T5 sequence: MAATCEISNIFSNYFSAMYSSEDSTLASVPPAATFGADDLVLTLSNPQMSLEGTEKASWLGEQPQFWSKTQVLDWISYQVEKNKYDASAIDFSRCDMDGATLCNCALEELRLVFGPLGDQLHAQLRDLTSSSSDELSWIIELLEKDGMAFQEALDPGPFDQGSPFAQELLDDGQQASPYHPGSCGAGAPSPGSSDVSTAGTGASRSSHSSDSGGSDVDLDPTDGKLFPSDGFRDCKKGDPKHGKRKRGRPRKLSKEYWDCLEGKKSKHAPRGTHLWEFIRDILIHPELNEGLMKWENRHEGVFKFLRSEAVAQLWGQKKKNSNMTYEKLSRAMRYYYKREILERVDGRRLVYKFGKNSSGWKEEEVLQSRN
The note with it: protein: recombinant; tags: N-terminal GST; dsDNA, one strand shown. Put shortly: as §1

The target of a further test is CRX (Homo sapiens, UniProt O43186 1-299). To be noted: protein: recombinant; tags: N-terminal GST; dsDNA, one strand shown. The method in brief:
as §1

The next test concerns the target ETV1 (Homo sapiens, UniProt P50549 1-477). To be noted: protein: recombinant; tags: N-terminal GST; dsDNA, one strand shown. The method in brief:
as §1

A further test addresses T6, ERF (Homo sapiens, UniProt P50548 1-548).
T6 sequence: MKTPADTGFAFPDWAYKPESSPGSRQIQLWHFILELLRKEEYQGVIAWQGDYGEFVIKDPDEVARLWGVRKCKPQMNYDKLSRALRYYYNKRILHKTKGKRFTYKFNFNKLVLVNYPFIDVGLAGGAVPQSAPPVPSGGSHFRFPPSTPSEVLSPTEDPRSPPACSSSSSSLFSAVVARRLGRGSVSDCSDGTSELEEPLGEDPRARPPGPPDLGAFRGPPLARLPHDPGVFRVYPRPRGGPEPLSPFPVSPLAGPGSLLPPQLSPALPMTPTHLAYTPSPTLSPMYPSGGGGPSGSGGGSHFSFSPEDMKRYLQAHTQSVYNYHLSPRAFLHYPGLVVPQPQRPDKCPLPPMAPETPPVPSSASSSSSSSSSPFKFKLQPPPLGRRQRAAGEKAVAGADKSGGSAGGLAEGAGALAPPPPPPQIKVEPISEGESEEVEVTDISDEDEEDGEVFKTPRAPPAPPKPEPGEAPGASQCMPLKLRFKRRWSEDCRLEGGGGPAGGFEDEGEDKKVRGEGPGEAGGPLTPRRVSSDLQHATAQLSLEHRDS
The note with it: protein: recombinant; tags: N-terminal GST; dsDNA, one strand shown. Put shortly:
as §1

The next test deals with T7, ETV3L (Homo sapiens, UniProt Q6ZN32 1-361).
T7 sequence: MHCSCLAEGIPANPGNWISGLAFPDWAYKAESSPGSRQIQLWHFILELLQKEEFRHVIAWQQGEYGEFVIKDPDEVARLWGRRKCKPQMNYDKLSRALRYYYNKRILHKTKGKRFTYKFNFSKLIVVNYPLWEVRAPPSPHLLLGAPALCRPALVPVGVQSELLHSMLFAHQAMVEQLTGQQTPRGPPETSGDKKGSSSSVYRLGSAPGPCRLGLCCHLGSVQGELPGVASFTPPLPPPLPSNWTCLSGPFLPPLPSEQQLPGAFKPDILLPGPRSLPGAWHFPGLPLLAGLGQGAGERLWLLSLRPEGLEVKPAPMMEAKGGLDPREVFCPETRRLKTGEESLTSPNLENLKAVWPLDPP
The note with it: protein: recombinant; tags: N-terminal GST; dsDNA, one strand shown. The method in brief: as §1

The target in another test is T8, ETS2 (Homo sapiens, UniProt P15036 1-469).
T8 sequence: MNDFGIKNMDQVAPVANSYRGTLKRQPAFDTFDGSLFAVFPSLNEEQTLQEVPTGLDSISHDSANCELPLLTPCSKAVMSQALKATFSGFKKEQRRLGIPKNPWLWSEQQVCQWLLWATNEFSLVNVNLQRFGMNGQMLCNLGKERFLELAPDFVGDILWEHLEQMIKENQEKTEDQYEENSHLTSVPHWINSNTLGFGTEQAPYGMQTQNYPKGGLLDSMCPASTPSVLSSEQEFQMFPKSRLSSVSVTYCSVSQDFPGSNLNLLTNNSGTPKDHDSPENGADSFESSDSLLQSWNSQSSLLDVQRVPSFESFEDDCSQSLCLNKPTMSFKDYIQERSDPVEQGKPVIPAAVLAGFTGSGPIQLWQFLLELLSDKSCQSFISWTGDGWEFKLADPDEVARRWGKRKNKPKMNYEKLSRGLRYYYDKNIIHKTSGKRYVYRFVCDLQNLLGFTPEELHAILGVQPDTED
The note with it: protein: recombinant; tags: N-terminal GST; dsDNA, one strand shown. Put shortly:
as §1

Another test addresses T9, SPDEF (Homo sapiens, UniProt O95238 1-335).
T9 sequence: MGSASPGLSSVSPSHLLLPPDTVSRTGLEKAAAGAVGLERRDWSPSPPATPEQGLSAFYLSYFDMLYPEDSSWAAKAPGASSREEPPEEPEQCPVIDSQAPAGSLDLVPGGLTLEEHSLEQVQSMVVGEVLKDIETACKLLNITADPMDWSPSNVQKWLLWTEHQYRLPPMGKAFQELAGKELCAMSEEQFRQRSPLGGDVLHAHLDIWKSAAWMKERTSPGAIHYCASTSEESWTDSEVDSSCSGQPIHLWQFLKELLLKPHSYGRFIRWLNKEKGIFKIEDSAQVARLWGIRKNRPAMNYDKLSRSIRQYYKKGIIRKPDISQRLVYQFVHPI
To be noted: protein: recombinant; tags: N-terminal GST; dsDNA, one strand shown. Put shortly:
as §1

The target in another test is T10, ETV7 (Homo sapiens, UniProt Q9Y603 1-341).
T10 sequence: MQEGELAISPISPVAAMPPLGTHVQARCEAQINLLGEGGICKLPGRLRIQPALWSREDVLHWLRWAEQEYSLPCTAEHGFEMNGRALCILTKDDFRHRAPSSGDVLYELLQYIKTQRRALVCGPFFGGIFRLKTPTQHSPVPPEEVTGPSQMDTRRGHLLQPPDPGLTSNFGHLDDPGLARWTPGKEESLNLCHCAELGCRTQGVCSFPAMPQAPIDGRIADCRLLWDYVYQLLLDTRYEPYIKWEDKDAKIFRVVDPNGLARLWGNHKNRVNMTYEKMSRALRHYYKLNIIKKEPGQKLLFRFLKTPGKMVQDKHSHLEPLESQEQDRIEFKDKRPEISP
The note with it: protein: recombinant; tags: N-terminal GST; dsDNA, one strand shown. Put shortly:
as §1

The next test addresses T11, ELF5 (Homo sapiens, UniProt Q9UKW6-2 1-255).
T11 sequence: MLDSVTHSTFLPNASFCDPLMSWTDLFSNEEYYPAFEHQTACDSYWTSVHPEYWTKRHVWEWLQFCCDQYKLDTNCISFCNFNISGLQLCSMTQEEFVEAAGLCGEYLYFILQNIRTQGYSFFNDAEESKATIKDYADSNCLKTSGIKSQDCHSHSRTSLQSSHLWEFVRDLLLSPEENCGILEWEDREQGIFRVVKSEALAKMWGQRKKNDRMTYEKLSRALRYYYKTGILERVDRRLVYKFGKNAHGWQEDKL
The note with it: protein: recombinant; tags: N-terminal GST; dsDNA, one strand shown. Put shortly:
as §1

A further test addresses T12, ETV3 (Homo sapiens, UniProt P41162-2 1-143).
T12 sequence: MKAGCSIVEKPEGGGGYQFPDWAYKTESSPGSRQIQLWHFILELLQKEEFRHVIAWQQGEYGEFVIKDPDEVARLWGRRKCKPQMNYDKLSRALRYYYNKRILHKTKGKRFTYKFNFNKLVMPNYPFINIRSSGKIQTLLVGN
To be noted: protein: recombinant; tags: N-terminal GST; dsDNA, one strand shown. Put shortly:
as §1

In a further test the target is ETV6 (Homo sapiens, UniProt P41212 1-452). To be noted: protein: recombinant; tags: N-terminal GST; dsDNA, one strand shown. Put shortly: as §1
Chain of ETV6 (P41212 whole entry): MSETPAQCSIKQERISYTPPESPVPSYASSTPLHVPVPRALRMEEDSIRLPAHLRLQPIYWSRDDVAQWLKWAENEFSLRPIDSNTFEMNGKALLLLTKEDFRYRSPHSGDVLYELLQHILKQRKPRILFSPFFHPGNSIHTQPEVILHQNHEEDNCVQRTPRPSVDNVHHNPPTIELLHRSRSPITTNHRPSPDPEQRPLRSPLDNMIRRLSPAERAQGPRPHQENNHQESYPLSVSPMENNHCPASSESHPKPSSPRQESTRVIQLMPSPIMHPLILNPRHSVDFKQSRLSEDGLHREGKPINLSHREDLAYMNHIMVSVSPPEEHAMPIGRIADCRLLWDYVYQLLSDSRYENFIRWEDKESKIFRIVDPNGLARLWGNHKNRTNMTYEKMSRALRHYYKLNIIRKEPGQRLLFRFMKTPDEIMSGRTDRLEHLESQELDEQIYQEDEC

Chain of ELF4 (Q99607 whole entry): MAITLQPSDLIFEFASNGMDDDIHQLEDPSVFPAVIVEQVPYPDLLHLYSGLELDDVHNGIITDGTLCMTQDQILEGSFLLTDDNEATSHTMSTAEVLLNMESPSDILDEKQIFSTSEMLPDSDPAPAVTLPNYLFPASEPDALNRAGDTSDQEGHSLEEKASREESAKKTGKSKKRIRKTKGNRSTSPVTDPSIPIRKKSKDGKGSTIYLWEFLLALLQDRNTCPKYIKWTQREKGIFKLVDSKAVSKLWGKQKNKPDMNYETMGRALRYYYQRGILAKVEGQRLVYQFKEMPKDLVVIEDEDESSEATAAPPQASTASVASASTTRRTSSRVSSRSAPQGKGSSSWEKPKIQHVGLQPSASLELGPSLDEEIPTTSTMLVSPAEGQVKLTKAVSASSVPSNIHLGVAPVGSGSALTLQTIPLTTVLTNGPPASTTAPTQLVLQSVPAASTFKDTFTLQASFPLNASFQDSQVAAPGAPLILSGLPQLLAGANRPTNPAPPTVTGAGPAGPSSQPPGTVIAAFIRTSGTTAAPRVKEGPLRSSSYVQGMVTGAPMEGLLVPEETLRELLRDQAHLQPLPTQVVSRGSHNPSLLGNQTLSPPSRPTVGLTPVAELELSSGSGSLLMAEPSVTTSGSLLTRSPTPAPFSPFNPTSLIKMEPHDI
Chain of ETV1 (P50549 whole entry): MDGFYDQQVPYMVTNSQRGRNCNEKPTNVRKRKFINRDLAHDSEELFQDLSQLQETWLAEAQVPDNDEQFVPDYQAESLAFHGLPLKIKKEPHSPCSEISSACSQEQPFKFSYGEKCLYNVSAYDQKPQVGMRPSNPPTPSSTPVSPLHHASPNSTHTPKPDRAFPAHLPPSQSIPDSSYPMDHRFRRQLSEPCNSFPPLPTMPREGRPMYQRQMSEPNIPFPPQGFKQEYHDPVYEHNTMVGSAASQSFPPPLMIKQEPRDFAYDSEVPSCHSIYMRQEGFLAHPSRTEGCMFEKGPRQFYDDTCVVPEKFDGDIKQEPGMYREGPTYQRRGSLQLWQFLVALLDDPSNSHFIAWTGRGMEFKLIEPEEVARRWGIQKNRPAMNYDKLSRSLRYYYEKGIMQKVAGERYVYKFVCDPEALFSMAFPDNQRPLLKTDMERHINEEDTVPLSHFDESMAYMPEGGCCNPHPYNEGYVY
Chain of CRX (O43186 whole entry): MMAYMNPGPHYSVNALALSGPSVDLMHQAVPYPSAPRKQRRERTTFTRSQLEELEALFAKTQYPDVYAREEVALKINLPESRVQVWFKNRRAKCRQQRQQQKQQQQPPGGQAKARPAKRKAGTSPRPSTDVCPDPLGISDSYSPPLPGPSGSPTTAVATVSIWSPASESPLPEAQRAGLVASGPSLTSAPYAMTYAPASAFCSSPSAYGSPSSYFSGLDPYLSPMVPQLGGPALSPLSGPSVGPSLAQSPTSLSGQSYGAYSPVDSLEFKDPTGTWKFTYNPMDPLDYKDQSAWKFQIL
Chain of ETV5 (P41161 whole entry): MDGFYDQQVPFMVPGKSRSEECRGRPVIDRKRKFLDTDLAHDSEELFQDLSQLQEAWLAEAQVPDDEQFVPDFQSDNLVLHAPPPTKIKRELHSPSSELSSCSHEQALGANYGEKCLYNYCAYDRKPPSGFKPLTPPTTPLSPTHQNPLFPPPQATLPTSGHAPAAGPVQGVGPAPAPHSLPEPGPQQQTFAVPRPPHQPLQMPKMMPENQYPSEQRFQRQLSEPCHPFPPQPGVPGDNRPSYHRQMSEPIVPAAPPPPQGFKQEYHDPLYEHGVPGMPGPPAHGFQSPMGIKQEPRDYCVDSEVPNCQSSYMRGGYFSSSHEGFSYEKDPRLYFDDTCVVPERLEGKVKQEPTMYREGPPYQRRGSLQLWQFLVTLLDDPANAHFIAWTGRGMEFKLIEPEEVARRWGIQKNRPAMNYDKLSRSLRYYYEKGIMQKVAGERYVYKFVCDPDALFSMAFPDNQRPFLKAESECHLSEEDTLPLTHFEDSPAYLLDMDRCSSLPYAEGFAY

Consider CTATCT, for which the binding signal was 1.34 fold enrichment (6-mer frequency, TF over GST control) in the test with FEV; 1.22 fold enrichment (6-mer frequency, TF over GST control) with ETV5; 1.4 fold enrichment (6-mer frequency, TF over GST control) in the test with HSF1; 1.34 fold enrichment (6-mer frequency, TF over GST control) in the test with SPIC; 1.34 fold enrichment (6-mer frequency, TF over GST control) with ELF4; 1.15 fold enrichment (6-mer frequency, TF over GST control) with ELK4. Also, the binding signal is 1.39 fold enrichment (6-mer frequency, TF over GST control) with ETV2; 1.29 fold enrichment (6-mer frequency, TF over GST control) with ELF3; 1.4 fold enrichment (6-mer frequency, TF over GST control) with CRX; 1.24 fold enrichment (6-mer frequency, TF over GST control) with ETV1; 1.42 fold enrichment (6-mer frequency, TF over GST control) with ERF; 1.39 fold enrichment (6-mer frequency, TF over GST control) in the test with ETV3L. The binding signal with ETS2 was 1.39 fold enrichment (6-mer frequency, TF over GST control); with SPDEF, 1.3 fold enrichment (6-mer frequency, TF over GST control); in the test with ETV7, 1.4 fold enrichment (6-mer frequency, TF over GST control); in the test with ELF5, 1.3 fold enrichment (6-mer frequency, TF over GST control); with ETV3, 1.28 fold enrichment (6-mer frequency, TF over GST control); in the test with ETV6 it was 1.32 fold enrichment (6-mer frequency, TF over GST control).
